Assay outcomes deposited in PubChem by National Center for Advancing Translational Sciences (NCATS).
miR-21 act – qHTS Assay for Modulators of miRNAs and/orActivators of miR-21; HeLa miR-21 FLuc reporter, luciferase, 48 h; Potency, µM (titrated, usually from 38.3 µM), for the others: at the highest dose activity change, positive = activation, hits mostly activators; 340,000 tested, under 10 active; AID 2288, 2010;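 also: % of control where 0% means no effect; miR-21 action dims this reporter so a rising signal means less miR-21 action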
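Compounds were titrated across several concentrations (up to approximately 40 uM) and incubated 48 hours with HeLa miR-21-FLuc reporter cells (miR-21 target sequence downstream of FLuc, endogenous miR-21). Readout was firefly luciferase luminescence after lytic detection reagent.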
p53 reactivator – qHTS assay for re-activators of p53 using a Luc reporter | Potency, µM (doses to about 92.2 µM), without a hit: at the highest dose activity change, positive = activation, hits mostly activators | 320,000 compounds, 0.063% hits | AID 504706, 2011 | H1299 p53-A138V BP100-luciferase reporter, luminescence, 24 h; also: potency is read from the fitted curve at half-maximal effect; % of control where 0% means no effect; nearly all actives have a fitted effect of over 45% in size
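p53-null H1299 cells stably carrying temperature-sensitive p53-A138V and a BP100-luciferase reporter were pinned with compounds (4-point, 1:5 series) and held 24 hrs at 37 deg C. Luminescence was read 10 min after detection reagent.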
BRCA1 expr up – qHTS Assay to Identify Small Molecule Activators of BRCA1 Expression; MCF7-BRCA1-FFLuc reporter, luminescence, 48 h; response scale: scaled: vehicle 0%, 10 µM genistein 100%; Potency, µM (series often up to 46.1 µM), for the others: top-dose activation, actives largely listed as activators; 380,000 compounds, 1.1% hits; AID 624202, 2012; also: potency is read from the fitted curve at half-maximal effect; nearly all actives have a fitted effect of over 80% in size
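MCF7-BRCA1-FFLuc, 2000 cells/well; 2 h attach, 37 °C/5% CO2; compound 48 h; luciferase substrate 15 min; luminescence end-point. Norm. to genistein 10 microM max activation and DMSO; concentration-response curves fitted.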
Anesthetic bind – qHTS Assay for Identification of Novel General Anesthetics; apoferritin/1-aminoanthracene competitive binding, fluorescence; Ferritin light chain (Equus caballus), P02791; 350,000 compounds, 0.074% hits; Potency, µM (highest dose often 77.5 µM), for the others: at the top dose activity change, negative = displacement, hits mostly inhibitors; also: potency is read from the fitted curve at half-maximal effect; % is scaled to controls: 0 for no effect and ±100 for the full control effect; nearly all actives have a fitted effect of over 20% in size
Target sequence (P02791 2-175 limits assumed): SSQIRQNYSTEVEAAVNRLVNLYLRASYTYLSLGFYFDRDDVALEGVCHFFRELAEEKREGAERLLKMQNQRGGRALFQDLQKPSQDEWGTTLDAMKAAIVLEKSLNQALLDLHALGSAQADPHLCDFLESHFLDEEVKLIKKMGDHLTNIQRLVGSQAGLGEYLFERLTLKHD
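Probe: 1-aminoanthracene (50% saturated, PBS). Protein: horse-spleen apoferritin, 10 uM. Incubation: 10 min, room temperature. Detection: 380 nm excitation, 535 nm emission. Analysis: normalized response, four-parameter Hill.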
An asterisk follows results filed as active; i = inactive; ? = inconclusive; . = not tested or not shown; [ ] = remark or other dose. In the library only some 1.1% were active in any assay of this set; here they are far more common. Calls follow the shape of the dose curve; as a rule, active = well fitted curve in the direction sought with a large enough effect; inconclusive = small, poorly fitted or top-dose-only effect, or another doubt; inactive = no such curve, though single readings can be large; an effect the other way counts as inactive or inconclusive.

SMILES	miR-21 act	p53 reactivator	BRCA1 expr up	Anesthetic bind
COc1ccccc1Nc1nc(-c2cccnc2)cs1	-45%	.	10µM*	-17%
COc1ccc2cc3cc(C(=O)NCc4ccco4)oc3nc2c1	-3%	4%	3%	55%
CCCCc1ccc(-c2nc(N)n[nH]2)cc1	-41%	?	7.9µM*	?
COc1cc2oc3cc(C#Cc4ccc(N)cc4)ccc3c(=O)c2cc1OC	.	.	5%	.
Cc1nc(-c2ccc(NC(=O)c3ccc(Br)o3)cc2)cs1	-9%	20%	11µM*	?
O=C(CCS(=O)(=O)Cc1ccccc1)Nc1ncc([N+](=O)[O-])s1	-3%	7%	8.9µM*	-4%
O=C(NCc1cccs1)c1cc(-c2ccc(O)cc2)on1	-41%	10%	8.9µM*	2%
CC(=O)c1cccc(NC(=O)c2cc(C)nc3c2c(C)nn3-c2cccc(Cl)c2C)c1	0%	.	.	-12%
COc1ccc(NC(=O)n2nc(OC(=O)c3cccs3)cc2N)cc1	-55%	12%	13µM*	-23%
Cc1c(-c2ccccc2)[nH]n2c(=O)c3c(nc12)CCCC3	-77%	?	3.2µM*	-7%
C/C(=N\NC(=O)c1cccc(O)c1)c1cccc(NC(=O)c2ccc(F)cc2)c1	-37%	10%	4µM*	-16%
COc1ccc(S(=O)(=O)N2CCOC2CNC(=O)C(=O)NCc2cccnc2)cc1C (stereo unspecified)	-5%	0%	2%	-12%
O=C(NCC(O)c1ccccc1)c1cccs1 (stereo unspecified)	-52%	15%	7.1µM*	-7%
COc1ccccc1C(=O)Nc1ccc2c(c1)nc(CCNC(=O)c1ccccc1)n2C	1%	-4%	3%	-7%
Cn1c2ccccc2c(=O)c2ccc(C#CC3(N)CCCCC3)cc21	-17%	.	5.6µM*	48%
CCOC(=O)NCc1ccc2[nH]c(C)cc2c1	-20%	14%	13%	?
CCCCc1c(C)c2ccc(OCC(C)=O)cc2oc1=O	-35%	?	?	?
Cc1cccc(NC(=O)CN2C(=O)C3(SCC(=O)N3c3ccccc3)c3ccccc32)c1 (stereo unspecified)	13%	.	2%	-11%
Cc1cc(NC(=O)c2cc(C(C)C)on2)no1	-42%	19%	11µM*	5%
O=C(Nc1ccc2nc(-c3ccc(Br)o3)[nH]c2c1)c1ccco1	-20%	3%	6.3µM*	6%
CCC(=O)NCCc1nc2cc(NC(=O)c3cccc([N+](=O)[O-])c3)ccc2n1C	-37%	16%	3.2µM*	5%
Cc1ccc(S(=O)(=O)O/N=C2\CCCc3ccccc32)cc1	0%	5%	-14%	-16%
O=c1c2ccccc2sc2ccc(NCCCN3CCOCC3)cc12	.	.	11µM*	.
CC1=CC(C)(C)N=C(Nc2ccc(C)cc2)S1	-37%	?	13µM*	?
CC(=O)c1sc(NC(=O)c2ccc3c(c2)OCO3)nc1C	-48%	27%	2.5µM*	-6%
SMILES	miR-21 act	p53 reactivator	BRCA1 expr up	Anesthetic bind
COc1ccc2nc(N3CCCCC3)c(C#N)cc2c1	-41%	?	11µM*	234%
Cc1cc(C(=O)NCC(=O)Nc2ccc(F)c(F)c2)c(C)o1	.	-10%	-15%	.
Cc1ccc(C)c(NC(=O)C(=O)NCCc2csc3nc(-c4ccccc4C)nn23)c1	0%	.	.	37%
CCc1ccc(CNc2ccc3c(c2)ncn3CC)cc1	-65%	?	6.3µM*	-15%
O=C(Cn1nnc2c(cnn2-c2ccc(F)cc2)c1=O)OC1CCCCC1	-10%	21%	0%	13µM*
O=S(=O)(Nc1ccc2nc(-c3ccc(Br)o3)[nH]c2c1)c1ccccc1	-29%	23%	.	-19%
O=C(NC1CCCCC1)C(=O)c1c[nH]c2ccccc12	-63%	?	13µM*	4%
COc1ccc(Nc2ncnc3sccc23)cc1	-51%	?	7.1µM*	-6%
O=C(NOCc1ccccc1)c1ccc(Cl)cc1	.	29%	10%	.
CCOC(=O)c1nnn2c1nc(N1CCOCC1)c1ccccc12	-5%	-5%	-22%	-6%
O=c1ccnc(Nc2ccc([N+](=O)[O-])cc2)[nH]1	.	.	-1%	.
COc1ccc(C(=O)Nc2ccc(Nc3ccccc3)cc2)cc1Br	.	.	14%	.
Cc1ccc(SC[C@H](CC(C)C)N2CCN(C)CCC2=O)cc1	-67%	19%	?	-2%
CC(OC(=O)c1ccccc1C(=O)O)c1ccccc1 (stereo unspecified)	.	.	-5%	.
CC(C)(C)c1csc(NC(=O)c2ccc(Br)o2)n1	-12%	?	10µM*	?
CCN1CCc2nc(NC(=O)Cc3ccc4c(c3)OCCO4)sc2C1	-9%	0%	7%	-18%
Cc1cc(OCc2cc(C(=O)N(C)Cc3ccccn3)no2)cc(C)c1Cl	-47%	3%	11µM*	?
Cn1c2ccccc2c(=O)c2cc(C#CC3(O)CCCCC3)ccc21	-17%	3%	0%	2%
COc1cc(C2Nc3ccccc3C(=O)N2c2ccc(Cl)cc2)c(Cl)cc1OCC(=O)O (stereo unspecified)	-72%	?	2.8µM*	144%
COc1ccc(Nc2nc(-c3cccs3)cs2)c(OC)c1	-73%	?	-3%[1.84 µM]	-8%
Cc1cccc(C)c1OCc1cc(=O)n2ccsc2n1	-33%	.	12%	-22%
CC1CCc2c(sc(NC(=O)C3=COCCO3)c2C(N)=O)C1 (stereo unspecified)	.	?	7.1µM*	.
O=C(Cc1cccs1)N/N=C/C=C\c1ccco1	9%	14µM*	76%	-9%
Cc1ccc(SCCNC(=O)CN(c2ccccc2)S(=O)(=O)N(C)C)cc1	-8%	.	-25%	-9%
CCOc1cc(C2Nc3ccccc3C(=O)N2c2ccccc2)c(Br)cc1OCC(=O)O (stereo unspecified)	-21%	23%	60%	115%
SMILES	miR-21 act	p53 reactivator	BRCA1 expr up	Anesthetic bind
CCN(CC)Cc1c(O)ccc2cc(-c3nc4ccccc4n3C)c(=O)oc12	-32%	5%	11µM*	i
S=C(Nc1ccccc1)c1ccccn1	-40%	?	10µM*	0%
O=C(Cc1cn2ccsc2n1)OCc1ccccc1	0%	13%	32%	-17%
Cc1snc2sc(C(=O)c3ccc(F)cc3)c(N)c12	-65%	23%	10µM*	-3%
COc1cc(/C=N/N2CCOCC2)ccc1OCc1ccccc1	-39%	16%	7.9µM*	-6%
Cn1c(CCNC(=O)c2ccco2)nc2cc(NC(=O)c3ccccc3Cl)ccc21	-31%	9%	8.9µM*	-1%
COc1ccc(C(=O)Nc2ccc(N3CCCCC3)cc2)cc1Br	-54%	24%	3.5µM*	5%
COc1cccc(/C=C/C(=O)OCC(=O)c2ccccc2)c1OC	.	?	11µM*	.
Nn1c(Nc2ccccc2)nc2ccccc21	-41%	?	10µM*	-20%
